Giardia killer = kills Giardia lamblia | 340,000 tested, 0.15% active | activity change, % at 7.66 µM, hits read low | Giardia lamblia trophozoite viability; in the data active means activity change below about -80%; inconclusive means between about -30% and that limit;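 further: parasites exposed to compound for two days anaerobically before the ATP read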
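Trophozoites 100 cells/well + cpd; 48 hrs, 37 deg C, anaerobic. ATPLite 1-Step added, 15-30 min RT, luminescence read (ATP-based viability).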
ELG1 repair inh = inhibitors of ELG1-dependent DNA repair in HEK293T cells | HEK293T ELG1-luciferase reporter, luminescence, 16 h; DNA damage induced by 5-fluorouridine | Potency, µM (highest dose often 46.1 µM), for inactives: at the highest dose activity change, negative = inhibition, most hits filed as inhibitors | 330,000 tested, 2.3% active | AID 504467; further: potency means the concentration at half of the fitted maximal effect; nearly all actives have a fitted effect of over 55% in size
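Luminescence from the luciferase reporter, measured 30 min after ONE-Glo reagent at room temperature, was the read-out. Beforehand, 2,000 cells per well were exposed for 16 hr at 37 °C to 5-fluorouridine together with compound or vehicle.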
FBPA coupling cs = counter-screen for Giardia aldolase inhibitors: coupling enzyme system; coupling enzyme system counterscreen, AmpLite Red fluorescence; 290,000 tested, 0.67% active; AID 2472; activity change, negative = inhibition, % at 58.2 µM, hits read low; in the data active means activity change below about -30%
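First, compound is pin-transferred into glyceraldehyde-3-phosphate coupling-enzyme reagent at 57.5 uM final and held 10 min at RT. Next, substrate, coupling system and AmpLite Red are added. After 20 min RT, fluorescence (525/598 nm) is read.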
Sfp inh = blocks B. subtilis Sfp PPTase activity; Potency, µM, without a hit: largest response in the series, negative = inhibition, hits mostly inhibitors; Biochemical Sfp PPTase activity, qHTS; 310,000 tested, 3.5% active; Q9F4F7;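 further: the enzyme is Sfp with the accession as filed and its product quenches rhodamine fluorescence; potency means the concentration at half of the fitted maximal effect; 0% = enzyme reaction without inhibitor and -100% = no enzyme wells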
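Buffer: 50 mM Hepes-Na pH 7.6, 10 mM MgCl2, 0.01% Nonidet P-40, 0.01% BSA. Enzyme 15 nM, pre-exposed to compound 15 min; substrates then added and fluorescence change tracked over 30 min.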
* hit, by the source's call. Rows were chosen to be rich in hits. Some 5.5% of all compounds tested hit in one or more screens of this group. Unless noted, the call rests on the fitted dose curve; in most records, active means well fitted curve in the direction sought with a large enough effect; inconclusive means small, poorly fitted or top-dose-only effect, or another doubt; inactive means no such curve, though single readings can be large; an effect the other way counts as inactive or inconclusive. Unless noted, on the % scale 0 is the no-effect control and ±100 the full control effect.

CCCS(=O)(=O)N1CCN(Cc2ccccc2C(F)(F)F)CC1 was read as Giardia killer 4, ELG1 repair inh -30%, FBPA coupling cs 5 and Sfp inh 50µM*.
For O=C(/C=C/c1cccc(C(F)(F)F)c1)NNC(=O)c1ccncc1 the results were Giardia killer -17 and ELG1 repair inh 2%.
`CCOC(=O)C1CCCN(CC(=O)Nc2c(C(=O)OC)[nH]c3ccc(Br)cc23)C1` (stereo not given) gave Giardia killer -24, ELG1 repair inh 16µM*, FBPA coupling cs -6 and Sfp inh -4%.
Screening COc1ccc(C(=S)N2CCN(c3ccccc3Cl)CC2)cc1OC returned Giardia killer -22, ELG1 repair inh -2%, FBPA coupling cs 0 and Sfp inh 35µM*.
CS(=O)(=O)/C(C#N)=C\c1cnc(S(=O)(=O)c2ccccc2)s1 was read as ELG1 repair inh 24%, FBPA coupling cs 0 and Sfp inh 3.5µM*.
Screening [O-][n+]1c2ccccc2c2n1CCCN=C2c1ccc(Cl)cc1 returned Giardia killer -84* and ELG1 repair inh inconclusive.
`CC(OC(=O)COc1ccccc1Cc1ccccc1)C(=O)N(C)c1ccccc1` (stereo not given) gave Giardia killer 0 and ELG1 repair inh 7%.
CC(Oc1ccccc1)C(=O)N1CCN(C(=O)C(C)Oc2ccccc2)CC1 (stereo not given) was read as Giardia killer -9, ELG1 repair inh 6.5µM* and Sfp inh 2%.
Screening COc1ccc(CCN2CC(C(=O)OCC(=O)N(C)CC(=O)Nc3ccccc3Cl)CC2=O)cc1OC (stereo not given) returned Giardia killer -20.
Screening CC1(C)CC(=O)C(C=NCCN2CCN(C(=S)NC3CCCCC3)CC2)=C(O)C1 returned Giardia killer 1, ELG1 repair inh 11%, FBPA coupling cs 1 and Sfp inh 79µM*.
Cc1ccc(NC(=S)N/C(=N/S(=O)(=O)c2ccccc2)c2ccccc2)cc1 was read as Giardia killer 7, ELG1 repair inh inconclusive, FBPA coupling cs 0 and Sfp inh inconclusive.
`COc1cc(C)c(S(=O)(=O)n2c([N+](=O)[O-])cnc2C)cc1C` gave Giardia killer -27, ELG1 repair inh 14%, FBPA coupling cs 2 and Sfp inh 13%.
For CCOc1ccc(CCNC(=O)c2c(C)noc2C)cc1OCC the results were Giardia killer 0 and ELG1 repair inh 18%.
For COc1ccc(S(=O)(=O)Nc2cc(SCC(=O)O)c(O)c3ccccc23)cc1 the results were Giardia killer -8, ELG1 repair inh 16µM*, FBPA coupling cs -47* and Sfp inh 7.1µM*.
Screening O=C(COC(=O)CNC(=O)c1ccc(Cl)cc1Cl)NCc1ccco1 returned Giardia killer -6 and ELG1 repair inh inconclusive.
`CCOC(=O)c1cccc(C2=CC(=O)C[C@H](c3ccc(OC)cc3)C2)c1` gave Giardia killer -1 and ELG1 repair inh inconclusive.
`CCOC(=O)c1cc(-c2ccccc2)sc1NC(=O)C(C)C` gave Giardia killer -2, ELG1 repair inh -25%, FBPA coupling cs 2 and Sfp inh -2%.
Screening CCc1ccc2[nH]c(=O)c(CN(Cc3ccccc3)Cc3nnnn3C(C)(C)C)cc2c1 returned Giardia killer 26.
`Nc1c(C(O)(C(F)(F)F)C(F)(F)F)ccc2ccccc12` gave Giardia killer -6, ELG1 repair inh inconclusive, FBPA coupling cs -5 and Sfp inh 45µM*.
Screening CCCCCCN1C2=NCCN2c2ccccc21 returned Giardia killer 27, ELG1 repair inh -27%, FBPA coupling cs 3 and Sfp inh 2%.
`O=C(c1ccccc1)c1ccc(N2CCOCC2)cc1` gave Giardia killer -9.
Screening COc1cccc(O)c1O returned FBPA coupling cs -33* and Sfp inh 20µM*.
For NC(=O)c1ccccc1NC(=S)NC(=O)CCc1ccccc1 the results were Giardia killer -5, ELG1 repair inh 8%, FBPA coupling cs 1 and Sfp inh 28µM*.
Screening CC(=O)Nc1c(O)nc(SCC(=O)Nc2c(C)cccc2C)[nH]c1=O returned Giardia killer 11, ELG1 repair inh 17%, FBPA coupling cs 0 and Sfp inh 79µM*.
For COc1ccc(NC(=O)NNC(=O)COc2ccc([N+](=O)[O-])c(C)c2)cc1OC the results were Giardia killer 17, ELG1 repair inh 4% and Sfp inh 9%.
`COc1ccc(-c2cc(C(=O)Nc3nc4ccccc4s3)c3ccccc3n2)cc1OC` gave Giardia killer 11, ELG1 repair inh 15µM*, FBPA coupling cs -2 and Sfp inh 7%.
For N#CC(Sc1ccccn1)c1ccc(Cl)cc1 (stereo not given) the results were Giardia killer 25, ELG1 repair inh inconclusive, FBPA coupling cs -1 and Sfp inh 28µM*.
For COc1ccc(C(=O)n2cnc3ccccc32)cc1[N+](=O)[O-] the results were Giardia killer 4, ELG1 repair inh -9%, FBPA coupling cs 0 and Sfp inh -3%.

Bioassay records as filed in PubChem.
